Compound activity: PubChem, several laboratories
Only some compounds are listed: those with a hit (about 1.3% of all), similar ones and a draw of the others.
3CLpro inhibitor: SARS-CoV 3CLpro protease inhibition. P0C6X7. recombinant SARS-CoV 3CLpro, quenched FRET peptide cleavage. inhibition, % at 6 µM. 0.14% of 290,000 active. AID 1706; in the data active = inhibition above about 12%
VHR inh abs: DUSP3 (human) phosphatase inhibition. 0.52% of 290,000 active. AID 1654. inhibition, % at 13.3 µM. P51452. recombinant VHR phosphatase, pNPP absorbance; in the data active = inhibition above about 50%
Target sequence (P51452 whole entry, looked up): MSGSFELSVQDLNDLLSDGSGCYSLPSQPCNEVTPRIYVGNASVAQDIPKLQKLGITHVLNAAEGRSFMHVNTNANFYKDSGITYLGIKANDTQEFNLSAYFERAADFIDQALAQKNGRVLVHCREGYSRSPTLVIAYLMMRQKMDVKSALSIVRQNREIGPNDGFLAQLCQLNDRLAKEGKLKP
CCHFV vOTU inh: CCHFV vOTU protease inhibition | inhibition, % at 11.5 µM | Pep-AMC fluorescence | AID 651958 | 0.55% of 370,000 active; in the data active = inhibition above about 30%; note: 0% = vehicle wells with enzyme and 100% = no enzyme wells
Mtb hypoxia rep: inhibitors of hypoxia-regulated fluorescent reporter in Mycobacterium tuberculosis; M. tuberculosis hypoxia-regulated fluorescent reporter, fluorescence; fluorescence inhibition, % (concentration not given with the values); 0.1% of 300,000 active; in the data active = fluorescence inhibition mostly above about 23%, no sharp cut-off; inactive = mostly below about 17%
SSB-PriA inh: inhibitors of Klebsiella pneumoniae PriA binding to SSB C-terminal tail; inhibition, % at 33 µM; AlphaScreen SSBct-PriA binding, biotinylated peptide; 0.6% of 430,000 active; in the data active = inhibition mostly above about 37%, no sharp cut-off; inactive = mostly below about 20%;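 note: plate controls were negative control peptide for no effect and reference peptide for full effect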
The depositor's hits bear a star; ! = not active in a repeat.

What do the screens show for `O=C1c2[nH]nc(-c3ccccc3O)c2C(c2ccccc2)N1Cc1ccco1` (stereo not given)?
3CLpro inhibitor: 3.1; VHR inh abs: -4.1; CCHFV vOTU inh: -0.7; Mtb hypoxia rep: -0.8; SSB-PriA inh: 13.9

What do the screens show for `CC1CCc2oc3c(cc(NS(=O)(=O)c4cccs4)c4ccccc43)c2C1` (stereo not given)?
SSB-PriA inh: 22.0

How did CS(=O)(=O)c1ccc(-c2ccc(NC(=O)c3cc4cc(Br)ccc4oc3=O)cc2)nn1 do in these assays?
SSB-PriA inh: 6.0

Results for O=[N+]([O-])c1ccc(NN=Cc2cc(Br)ccc2O)nc1 ?
CCHFV vOTU inh: 3.0; Mtb hypoxia rep: 37.3*; SSB-PriA inh: -2.9

Results for Cc1cc(NC(=O)c2cccc3ccccc23)n(-c2nc3c(cnn3-c3ccc(F)cc3)c(=O)[nH]2)n1 ?
SSB-PriA inh: 43.0*

How did Cc1ccsc1[C@@H](O)CNC(=O)C(C)(C)C do in these assays?
SSB-PriA inh: -11.0

Results for CC1(C)CC(NS(=O)(=O)c2cccc3ccccc23)CC(C)(C)N1 ?
3CLpro inhibitor: -4.4; VHR inh abs: 55.5*; CCHFV vOTU inh: -10.2; Mtb hypoxia rep: 0.5; SSB-PriA inh: -6.6

How did C=C(C)CNC(=S)NNC(=O)c1ccc(Br)cc1 do in these assays?
3CLpro inhibitor: 2.3; VHR inh abs: 50.8*; CCHFV vOTU inh: -25.4; Mtb hypoxia rep: 9.6; SSB-PriA inh: 7.1

What do the screens show for `O=C(Cc1csc2nc(-c3ccccc3)cn12)Nc1ccc2c(c1)OCCO2`?
SSB-PriA inh: 44.0*

Results for Nc1nc2c(s1)-c1cccc3cccc-2c13 ?
SSB-PriA inh: 66.0*

How did CC(=O)c1cccc(NC(=O)CCc2nnc3ccc(NCc4ccc5c(c4)OCO5)nn23)c1 do in these assays?
3CLpro inhibitor: -2.5; VHR inh abs: 56.8*; CCHFV vOTU inh: 5.1; Mtb hypoxia rep: -13.2; SSB-PriA inh: -15.6

What do the screens show for `CCCOc1ccccc1OCC(=O)N1CCN(S(=O)(=O)c2ccc(Cl)cc2)CC1`?
CCHFV vOTU inh: 1.9; Mtb hypoxia rep: 32.5*; SSB-PriA inh: -3.7

What do the screens show for `COc1ccc(C(=O)/C(C#N)=N/Nc2ccc([N+](=O)[O-])cc2)cc1`?
3CLpro inhibitor: 3.4; VHR inh abs: 71.0*; CCHFV vOTU inh: -7.3

Results for CN(C)c1ccc(NC(=O)C2CCCN(S(=O)(=O)c3ccccc3)C2)cc1 (stereo not given) ?
3CLpro inhibitor: 3.1; VHR inh abs: 55.8*; CCHFV vOTU inh: 0.2; Mtb hypoxia rep: 0.6; SSB-PriA inh: 8.5

Results for O=C(NCC(c1ccco1)N1CCc2ccccc2C1)C(=O)Nc1ccc2c(c1)OCCO2 (stereo not given) ?
SSB-PriA inh: -31.0

What do the screens show for `CCN(CC)CCn1c2ccccc2c(=O)c2c(O)ccc(O)c21`?
CCHFV vOTU inh: 14.0; SSB-PriA inh: 53.9*

Results for COc1ccc(OC)c(N(CC(=O)NCCSc2ccccc2)S(C)(=O)=O)c1 ?
3CLpro inhibitor: 0.8; VHR inh abs: 50.5*; CCHFV vOTU inh: -10.4; Mtb hypoxia rep: 2.5; SSB-PriA inh: 6.2

What do the screens show for `O=C(NC(NCc1cccnc1)C(Cl)(Cl)Cl)c1cccc2ccccc12` (stereo not given)?
3CLpro inhibitor: 6.1; VHR inh abs: 53.8*; CCHFV vOTU inh: 13.2; Mtb hypoxia rep: 4.4; SSB-PriA inh: -9.0

Results for Oc1ccc(CNc2cc(Cl)cc(Cl)c2)c2cccnc12 ?
SSB-PriA inh: 66.8*

Results for CC1Cc2ccccc2N1C(=O)C1CCCN(S(=O)(=O)c2cccc3nsnc23)C1 (stereo not given) ?
3CLpro inhibitor: 12.4*; VHR inh abs: 35.3; CCHFV vOTU inh: -5.8; Mtb hypoxia rep: 9.5; SSB-PriA inh: 0.6

What do the screens show for `C#CCSc1nncn1C(=O)/C=C/c1cccs1`?
SSB-PriA inh: -10.0

What do the screens show for `O=C(Nc1ccc(O)c(-c2nc3ccccc3s2)c1)c1cc(=O)c2ccccc2o1`?
3CLpro inhibitor: -2.4; VHR inh abs: 52.6*; CCHFV vOTU inh: -1.1; SSB-PriA inh: -1.6

How did CC(C)(C)c1cc(NC(=O)COC(=O)c2ccc(O)cc2O)n(-c2ccccc2)n1 do in these assays?
CCHFV vOTU inh: 9.8; Mtb hypoxia rep: 10.7; SSB-PriA inh: -10.0

How did Cc1cc(N(C)C)nc(NCCNC(=O)c2ncccn2)n1 do in these assays?
SSB-PriA inh: -8.0

What do the screens show for `CC(C)N1CCc2c(sc(NC(=O)C(c3ccccc3)c3ccccc3)c2C#N)C1`?
SSB-PriA inh: -20.0

How did CC1CN(c2ncnc3c2cnn3CCNC(=O)c2ccc(F)cc2)CC(C)O1 (stereo not given) do in these assays?
SSB-PriA inh: -3.0

How did CCCCC(CC)C(=O)Nc1ccc(C)c(O)c1 (stereo not given) do in these assays?
3CLpro inhibitor: 1.6; VHR inh abs: 53.0*; CCHFV vOTU inh: -0.1; Mtb hypoxia rep: -7.4; SSB-PriA inh: -20.8

What do the screens show for `Cc1ccccc1NC(=O)C(C)SCc1ccccc1` (stereo not given)?
3CLpro inhibitor: -1.1; VHR inh abs: 52.0*; CCHFV vOTU inh: -10.6; Mtb hypoxia rep: 9.2; SSB-PriA inh: -11.2

What do the screens show for `Cc1ccc(/C=C2\C(=O)NC(=S)N(c3ccc(F)cc3)C2=O)o1`?
3CLpro inhibitor: 6.7; VHR inh abs: -11.6; CCHFV vOTU inh: -0.6; Mtb hypoxia rep: 6.1; SSB-PriA inh: -7.8

Results for COc1ccc(CCNC(=O)CSc2ccc(-c3ccccc3)nn2)cc1OC ?
3CLpro inhibitor: 6.2; VHR inh abs: 21.9; CCHFV vOTU inh: 1.3; Mtb hypoxia rep: -2.8; SSB-PriA inh: -3.1

Results for Nc1ccccc1Nc1c(F)c(F)nc(F)c1Cl ?
3CLpro inhibitor: -2.0; VHR inh abs: -25.9; CCHFV vOTU inh: 4.5; Mtb hypoxia rep: 3.1; SSB-PriA inh: 38.5*

Results for COc1ccc(-c2nc(CNC(=O)c3ccc(-n4cncn4)nn3)cs2)cc1 ?
SSB-PriA inh: -16.0

How did COc1cc2c(ccc3cc(OC)c(OC)c(O)c32)cc1O do in these assays?
VHR inh abs: 52.8*; CCHFV vOTU inh: -1.3; SSB-PriA inh: 4.3

What do the screens show for `CC(C)Sc1nc2c(c(=O)n(C)c(=O)n2C)n1Cc1ccc(Cl)cc1`?
3CLpro inhibitor: 3.6; VHR inh abs: -1.3; CCHFV vOTU inh: 5.1; Mtb hypoxia rep: 37.8*; SSB-PriA inh: -2.7

What do the screens show for `Cc1ccccc1NC(C)C(=O)N/N=C/c1ccccn1` (stereo not given)?
SSB-PriA inh: inactive

What do the screens show for `COc1cccc(CC(=O)N2CCC(CCC(=O)Nc3cccc(OC)c3)CC2)c1`?
3CLpro inhibitor: 1.9; VHR inh abs: 1.8; CCHFV vOTU inh: 5.6; Mtb hypoxia rep: 3.6; SSB-PriA inh: -13.4

How did Cc1ccc(NC(=O)c2ccc(=O)n(Cc3ccc(F)cc3)n2)cc1F do in these assays?
SSB-PriA inh: 3.0

Results for COC(CNC(=O)CCc1ccc(C(F)(F)F)cc1)c1ccccc1Cl (stereo not given) ?
SSB-PriA inh: 8.0

What do the screens show for `O=C(/C=C/c1cc(Cl)cc2c1OCOC2)c1cc(Br)ccc1O`?
SSB-PriA inh: 1.0

What do the screens show for `CN(CCCN1CCOCC1)C(=O)c1cc(COc2cccc(C(F)(F)F)c2)on1`?
3CLpro inhibitor: 4.7; VHR inh abs: 1.9; CCHFV vOTU inh: 0.7; Mtb hypoxia rep: -3.4; SSB-PriA inh: -15.6

Results for Cc1ccn(-c2ccc(Nc3ccc(NC(=O)c4ccco4)cc3)nn2)n1 ?
SSB-PriA inh: 55.0*
